This is an account of results in PubChem BioAssay (NCATS).

Test [1] deals with Thioredoxin reductase 1, cytoplasmic (Rattus norvegicus) (UniProt O89049). Description: qHTS Assay for Inhibitors of Mammalian Selenoprotein Thioredoxin Reductase 1 (TrxR1) (AID 488773). Note: nearly all actives have a fitted effect of over 40% in size. Note: potency is the fitted concentration of half-maximal effect. To be noted: Potency: inhibition. Summed up:
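Inhibition is scored from the loss of NADPH fluorescence between first and last reads of an 8-min kinetic run. Selenite (400 uM) was the substrate, added after 15 min compound preincubation at room temperature.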

In test [2] the target is Flap endonuclease 1 (Homo sapiens) (UniProt P39748). Description: qHTS Validation Assay for the Inhibitors of Human Flap endonuclease 1 (FEN1) (AID 488816). Summed up: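 Steps: add FEN1 (10 nM reagent) or buffer only; pin compounds; hold 15 min at room temperature; start with substrate, 50 nM final; read at 0 and 15 min; correct, normalize and fit a four-parameter Hill curve.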
Sequence of Flap endonuclease 1 (Homo sapiens) (P39748 whole entry, looked up): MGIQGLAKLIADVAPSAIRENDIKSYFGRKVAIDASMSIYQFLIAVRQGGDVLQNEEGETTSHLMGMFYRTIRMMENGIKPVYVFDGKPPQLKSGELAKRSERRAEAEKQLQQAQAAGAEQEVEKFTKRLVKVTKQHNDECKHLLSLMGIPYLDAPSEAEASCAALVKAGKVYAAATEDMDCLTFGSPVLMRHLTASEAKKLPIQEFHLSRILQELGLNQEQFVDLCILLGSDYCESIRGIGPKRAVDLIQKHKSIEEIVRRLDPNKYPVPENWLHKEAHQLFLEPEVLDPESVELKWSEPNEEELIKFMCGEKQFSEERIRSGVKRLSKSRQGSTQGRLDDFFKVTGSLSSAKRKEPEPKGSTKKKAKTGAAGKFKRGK

The target in test [3] is M-phase phosphoprotein 8 (Homo sapiens) (UniProt Q99549). Description: qHTS Validation Assay for Inhibitors for MPP8 Chromodomain Interactions with Methylated Histone Tails (AID 488949). Note: nearly all actives have a fitted effect of over 55% in size. Note: potency is the fitted concentration of half-maximal effect. In outline: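 MPP8 (50 nM) was pre-bound to 50 nM biotinylated H3(1-18)K9me3 peptide in PBS pH 7.4 with 0.01% Tween-20. Compounds were then added for 30 min at room temperature, and complex disruption was read by AlphaScreen with streptavidin donor and nickel-chelate acceptor beads.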
Sequence of M-phase phosphoprotein 8 (Homo sapiens) (Q99549 whole entry, looked up): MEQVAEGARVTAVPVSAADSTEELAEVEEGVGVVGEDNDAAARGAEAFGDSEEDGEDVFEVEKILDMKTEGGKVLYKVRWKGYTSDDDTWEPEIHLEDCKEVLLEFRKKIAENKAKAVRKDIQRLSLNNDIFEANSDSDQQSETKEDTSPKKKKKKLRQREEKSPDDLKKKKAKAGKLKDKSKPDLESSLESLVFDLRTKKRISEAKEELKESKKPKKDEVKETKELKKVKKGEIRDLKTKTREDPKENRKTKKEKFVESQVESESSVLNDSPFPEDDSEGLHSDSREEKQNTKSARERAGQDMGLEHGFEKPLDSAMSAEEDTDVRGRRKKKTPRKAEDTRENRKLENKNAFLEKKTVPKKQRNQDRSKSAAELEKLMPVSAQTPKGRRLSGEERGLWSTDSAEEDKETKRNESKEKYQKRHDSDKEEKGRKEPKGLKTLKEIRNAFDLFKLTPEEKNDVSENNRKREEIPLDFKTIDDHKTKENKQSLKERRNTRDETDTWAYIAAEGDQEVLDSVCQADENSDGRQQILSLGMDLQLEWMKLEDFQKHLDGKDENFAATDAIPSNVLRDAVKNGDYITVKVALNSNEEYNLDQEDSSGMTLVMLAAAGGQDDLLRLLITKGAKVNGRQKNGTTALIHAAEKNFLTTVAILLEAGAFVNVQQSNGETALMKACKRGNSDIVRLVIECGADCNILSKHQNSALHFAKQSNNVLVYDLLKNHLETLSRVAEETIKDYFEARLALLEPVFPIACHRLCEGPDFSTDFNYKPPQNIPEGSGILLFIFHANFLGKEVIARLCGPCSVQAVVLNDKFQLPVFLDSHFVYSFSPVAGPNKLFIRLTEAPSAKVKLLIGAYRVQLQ
On the technique in general: In qHTS, concentration-response curves come from the screen itself.

The target of test [4] is Chromobox protein homolog 1 (Homo sapiens) (UniProt P83916). Description: qHTS Validation Assay for Inhibitors of HP1-beta Chromodomain Interactions with Methylated Histone Tails (AID 488953).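 Note: loss of AlphaScreen luminescence from HP1-beta binding biotinylated H3K9me3 peptide; series mostly up to about 110 µM; nearly all actives have a fitted effect of over 50% in size.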 Summed up:
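Compounds pinned into a preassembled complex of HP1-beta and trimethyl-K9 histone H3(1-18) biotin peptide (50 nM each; PBS pH 7.4, 0.01% Tween-20). After 30 min, bead-based AlphaScreen detection followed.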

Test [5] has as its target Methanococcus maripaludis chaperonin (MmCpn) (UniProt Q6LX38). Description: High-Throughput Screening for Modulators of Cytosolic Chaperonin Activity: MmCpn Primary Screen (AID 488978).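 Note: 50 nM MmCpn enzyme hydrolysing 30 µM ATP at 37 °C.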 Summed up: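 MmCpn at 50 nM final was preincubated 5 min at RT with compound. ATP was then added at 30 uM final for 10 min at 37 C. ADP formed was detected by Transcreener HTRF (665/590 nm).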

Test [6] deals with D(1A) dopamine receptor (Homo sapiens) (UniProt P21728). Description: HTS Assay for Allosteric Agonists of the Human D1 Dopamine Receptor: Primary Screen for Agonists (AID 488981). Summed up: (§1)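 Tetracycline-induced HEK293 T-REx cells force-coupled to calcium signalling were incubated overnight at 30 C and dye-loaded at room temperature. Calcium flux over 180 s after compound addition flagged agonists; a further 180 s read after EC20 dopamine flagged potentiators.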
Sequence of D(1A) dopamine receptor (Homo sapiens) (P21728 whole entry, looked up): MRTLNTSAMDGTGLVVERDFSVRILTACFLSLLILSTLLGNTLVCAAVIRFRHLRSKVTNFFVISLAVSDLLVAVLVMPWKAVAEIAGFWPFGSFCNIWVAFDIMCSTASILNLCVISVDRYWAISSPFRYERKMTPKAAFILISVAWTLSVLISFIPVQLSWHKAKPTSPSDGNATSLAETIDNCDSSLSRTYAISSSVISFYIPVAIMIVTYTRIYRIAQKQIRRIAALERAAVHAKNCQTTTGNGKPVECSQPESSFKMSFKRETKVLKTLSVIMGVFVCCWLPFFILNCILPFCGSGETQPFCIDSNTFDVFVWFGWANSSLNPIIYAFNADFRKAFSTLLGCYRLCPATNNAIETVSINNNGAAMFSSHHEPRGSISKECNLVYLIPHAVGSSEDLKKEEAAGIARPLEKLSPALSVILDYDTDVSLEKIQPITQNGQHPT

Test [7] has the same target. Description: HTS Assay for Allosteric Agonists of the Human D1 Dopamine Receptor: Primary Screen for Potentiators (AID 488982). In outline:
as §1

For test [8] the target is unchanged. Description: HTS Assay for Allosteric Agonists of the Human D1 Dopamine Receptor: Primary Screen for Antagonists (AID 488983).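 Note: calcium flux response to an EC80 dopamine challenge measured with no-wash dye; nearly all actives have a fitted effect of over 65% in size.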 Note: potency is the fitted concentration of half-maximal effect. In outline:
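In this primary screen, compounds are applied to calcium-dye-loaded HEK293 T-REx cells with force-coupled D1 expression induced overnight at 30 C. An EC80 of dopamine follows the 180 s compound phase, and calcium is monitored for a further 180 s.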

The target in test [9] is Transient receptor potential cation channel subfamily V member 1 (Homo sapiens) (UniProt Q8NER1). Description: HTS Assay for Compounds that Act as Enhancers of the Vanilloid Receptor 1 (AID 488979). In outline: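 TRPV1-expressing cells loaded with Fluo-8 calcium dye; compounds added and calcium influx read kinetically for 3 min (agonist phase), then capsaicin at EC20 added and read 2 min more for enhancement. Fluorescence ex 480/em 520 nm.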
Sequence of Transient receptor potential cation channel subfamily V member 1 (Homo sapiens) (Q8NER1 whole entry, looked up): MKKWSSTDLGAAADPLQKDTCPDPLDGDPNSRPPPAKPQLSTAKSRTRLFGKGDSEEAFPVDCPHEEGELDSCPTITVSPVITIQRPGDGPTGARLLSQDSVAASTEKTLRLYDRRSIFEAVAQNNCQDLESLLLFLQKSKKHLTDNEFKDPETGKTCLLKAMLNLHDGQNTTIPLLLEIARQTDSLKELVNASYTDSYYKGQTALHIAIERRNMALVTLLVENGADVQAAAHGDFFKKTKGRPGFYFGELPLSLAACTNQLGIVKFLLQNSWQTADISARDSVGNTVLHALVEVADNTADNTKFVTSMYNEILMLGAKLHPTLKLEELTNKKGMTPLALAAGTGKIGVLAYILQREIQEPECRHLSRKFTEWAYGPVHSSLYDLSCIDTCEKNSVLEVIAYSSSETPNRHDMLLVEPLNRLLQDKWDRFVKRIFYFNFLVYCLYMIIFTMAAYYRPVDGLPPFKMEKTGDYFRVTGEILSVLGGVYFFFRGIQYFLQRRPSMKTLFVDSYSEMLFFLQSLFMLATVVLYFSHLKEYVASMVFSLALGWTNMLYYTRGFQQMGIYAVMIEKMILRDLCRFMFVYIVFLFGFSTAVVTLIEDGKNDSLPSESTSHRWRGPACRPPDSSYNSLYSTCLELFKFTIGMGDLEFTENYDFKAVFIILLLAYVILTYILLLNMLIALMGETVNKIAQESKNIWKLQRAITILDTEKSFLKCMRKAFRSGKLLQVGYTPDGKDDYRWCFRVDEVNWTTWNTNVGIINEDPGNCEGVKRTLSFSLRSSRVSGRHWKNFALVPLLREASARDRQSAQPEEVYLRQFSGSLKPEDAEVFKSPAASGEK

Test [10] deals with Thyrotropin receptor (Homo sapiens) (UniProt P16473). Description: qHTS Assay for Antagonists of the Thyroid Stimulating Hormone Receptor (AID 488980). Note: series mostly up to about 58 µM. In outline: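 TSHR-transfected HEK293 cells (2000/well) in HEPES-buffered HBSS with 70 uM RO 20-1724 were stimulated with 4 nM TSH (EC80, final) in the presence of compound. cAMP was measured by HTRF competition after lysis and 30 min at RT.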
Sequence of Thyrotropin receptor (Homo sapiens) (P16473 whole entry, looked up): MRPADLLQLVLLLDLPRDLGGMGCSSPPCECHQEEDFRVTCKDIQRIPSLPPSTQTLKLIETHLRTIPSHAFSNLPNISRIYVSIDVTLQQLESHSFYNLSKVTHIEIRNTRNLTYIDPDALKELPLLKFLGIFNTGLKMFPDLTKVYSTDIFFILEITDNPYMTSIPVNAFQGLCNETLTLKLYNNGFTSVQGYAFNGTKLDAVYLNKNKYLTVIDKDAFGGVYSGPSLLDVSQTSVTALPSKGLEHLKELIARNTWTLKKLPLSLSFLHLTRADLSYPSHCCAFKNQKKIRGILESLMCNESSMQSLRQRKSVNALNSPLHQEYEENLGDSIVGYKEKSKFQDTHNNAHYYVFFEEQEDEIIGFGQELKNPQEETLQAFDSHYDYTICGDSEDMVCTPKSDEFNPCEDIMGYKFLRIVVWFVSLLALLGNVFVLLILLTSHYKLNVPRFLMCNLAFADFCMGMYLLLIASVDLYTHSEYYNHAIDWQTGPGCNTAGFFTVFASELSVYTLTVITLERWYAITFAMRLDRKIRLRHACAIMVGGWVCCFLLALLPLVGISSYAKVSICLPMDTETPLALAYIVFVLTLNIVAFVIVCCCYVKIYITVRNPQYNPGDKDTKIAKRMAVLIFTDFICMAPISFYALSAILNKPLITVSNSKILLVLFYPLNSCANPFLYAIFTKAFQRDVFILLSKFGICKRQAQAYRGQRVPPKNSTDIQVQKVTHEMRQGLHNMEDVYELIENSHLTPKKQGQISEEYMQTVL

Inconclusive results are not listed. Some compounds were tested as several samples or in several runs, with calls that do not always agree. The source made the active and inactive calls. Calls come from the whole dose curve; as a rule, active = well fitted curve in the direction sought with a large enough effect; inconclusive = small, poorly fitted or top-dose-only effect, or another doubt; inactive = no such curve, though single readings can be large; an effect the other way counts as inactive or inconclusive.

Sequence of Thioredoxin reductase 1, cytoplasmic (Rattus norvegicus) (O89049 whole entry, looked up): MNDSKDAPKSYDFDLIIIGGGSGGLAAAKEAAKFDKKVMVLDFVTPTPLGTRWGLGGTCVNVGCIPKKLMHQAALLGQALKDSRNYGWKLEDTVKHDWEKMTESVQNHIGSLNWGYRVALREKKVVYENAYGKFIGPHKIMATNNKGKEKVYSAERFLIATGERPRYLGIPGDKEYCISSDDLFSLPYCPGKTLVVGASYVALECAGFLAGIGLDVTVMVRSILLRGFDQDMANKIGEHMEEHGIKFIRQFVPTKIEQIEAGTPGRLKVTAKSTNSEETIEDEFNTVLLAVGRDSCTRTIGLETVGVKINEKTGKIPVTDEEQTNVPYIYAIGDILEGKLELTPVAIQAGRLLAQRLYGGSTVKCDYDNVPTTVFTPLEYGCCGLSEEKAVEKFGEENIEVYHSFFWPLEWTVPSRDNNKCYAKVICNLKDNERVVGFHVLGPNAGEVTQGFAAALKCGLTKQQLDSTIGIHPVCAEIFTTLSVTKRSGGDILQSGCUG
Sequence of Chromobox protein homolog 1 (Homo sapiens) (P83916 whole entry, looked up): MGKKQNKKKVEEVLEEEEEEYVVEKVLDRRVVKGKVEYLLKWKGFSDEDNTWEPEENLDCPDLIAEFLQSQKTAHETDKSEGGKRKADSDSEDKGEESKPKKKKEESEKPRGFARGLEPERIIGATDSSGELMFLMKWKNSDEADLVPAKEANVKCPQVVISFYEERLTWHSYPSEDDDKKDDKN
Sequence of Methanococcus maripaludis chaperonin (MmCpn) (Q6LX38 1-543): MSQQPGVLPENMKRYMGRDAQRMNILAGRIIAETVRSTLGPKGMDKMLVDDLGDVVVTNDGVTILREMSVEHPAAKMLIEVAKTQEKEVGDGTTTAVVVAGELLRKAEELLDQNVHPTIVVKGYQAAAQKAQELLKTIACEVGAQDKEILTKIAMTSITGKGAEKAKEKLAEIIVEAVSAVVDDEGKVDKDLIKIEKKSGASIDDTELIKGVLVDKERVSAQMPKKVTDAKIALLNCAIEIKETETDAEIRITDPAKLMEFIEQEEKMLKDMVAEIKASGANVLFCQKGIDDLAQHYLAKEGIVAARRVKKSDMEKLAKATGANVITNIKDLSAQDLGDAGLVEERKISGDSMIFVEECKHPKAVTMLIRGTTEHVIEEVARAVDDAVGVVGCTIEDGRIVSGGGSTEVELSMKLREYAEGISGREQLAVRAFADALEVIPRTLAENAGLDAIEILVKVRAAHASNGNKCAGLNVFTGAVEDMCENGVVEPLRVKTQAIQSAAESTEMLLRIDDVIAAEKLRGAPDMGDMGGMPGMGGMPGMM

As for `C[n+]1cc2c3c(ccc2c2ccc4cc5c(cc4c21)OCO5)OCO3`, the Potency result in test [1], in test [2], in test [4], in test [6], in [7] and in [8] was “inactive” in each case. In [3], the Potency is 31.6 µM (active) and inactive. Further, the call in [5] was inactive.
`CCCN1C[C@H](CSC)C[C@@H]2c3cccc4[nH]cc(c34)C[C@H]21`: the Potency entry in [1], in test [2], in test [3], in test [6] and in [7] was “inactive” in each case. Besides, the call in [5], in [9] and in test [10] was inactive.
For `CN1CCN(CC(=O)N2c3ccccc3C(=O)Nc3cccnc32)CC1`, the Potency entry in test [1], in test [2], in test [3], in [6] and in test [8] was “inactive” in each case. Also, the call in test [5], in [9] and in test [10] was inactive.
With `CN(C)CCN(Cc1cccs1)c1ccccn1`, the Potency result in [1], in [2], in test [3], in [4], in test [6] and in [7] was “inactive” in each case. The Potency result in test [8] is “inactive”. Moreover, the molecule was classed as inactive in test [5].
With `Nc1nc(N)c2nc(-c3ccccc3)c(N)nc2n1`, the Potency entry in test [1], in test [2], in [3], in test [6], in test [7] and in test [8] was “inactive” in each case. Further, the call in test [5], in test [9] and in [10] was inactive.
As to `O=C1CC2(CCCC2)CC(=O)N1CCCCN1CCN(c2ncccn2)CC1`, the Potency entry in test [1], in test [2], in test [3], in test [6] and in test [8] was “inactive” throughout. Further, the result in [5] and in test [9] was inactive.
Take `COCC(=O)O[C@]1(CCN(C)CCCc2nc3ccccc3[nH]2)CCc2cc(F)ccc2[C@@H]1C(C)C`: the Potency entry in test [1], in test [2], in test [3] and in test [7] was “inactive” each time. Further, the result in [5] and in test [10] was inactive.
For `CN(C)CCCN1c2ccccc2Sc2ccccc21`, the Potency entry in test [1], in test [2], in test [3] and in test [7] was “inactive” throughout. Moreover, the result in test [5] was inactive. In addition, in test [8], the Potency is 5.01 µM (active).
With `NC1=NCC2c3ccccc3Cc3ccccc3N12` (stereo not given), the Potency result in [1], in [2], in test [3], in [4], in test [6] and in [7] was “inactive” each time. Also, in test [5], the outcome was inactive. In [8], the Potency is 15.8 µM (active).
As for `c1cc(CN2CCCCC2)cc(OCCCNc2nc3ccccc3s2)c1`, the Potency result in test [1], in test [2], in [3], in [6] and in test [7] was “inactive” each time. The molecule was classed as inactive in [5].
With `CN(C)C/C=C(/c1ccc(Br)cc1)c1cccnc1`, the Potency result in test [1], in test [2], in test [3], in [6] and in [7] was “inactive” each time. Also, the call in test [5] was inactive. In test [8], the Potency was 12.6 µM (active).
For `CCC(=O)c1ccc2c(c1)N(CCCN(C)C)c1ccccc1S2`, the Potency result in test [1], in test [2], in [3], in test [6] and in [7] was “inactive” in each case. Also, in test [5], the molecule was called inactive. Further, the Potency in test [8] is 0.891 µM (active).
Consider `Cc1cccc(C)c1NC(=O)C(C)N` (stereo not given), for which the Potency entry in test [1], in [2], in test [3], in test [4], in test [6] and in test [7] was “inactive” in each case. Further, the Potency result in [8] is “inactive”. Besides, the outcome in [5] was inactive.
As to `COc1ccc2c(c1OC)C(=O)O[C@@H]2[C@H]1c2c(cc3c(c2OC)OCO3)CCN1C`, the Potency entry in test [1], in [2], in test [3], in test [6], in test [7] and in test [8] was “inactive” each time. The molecule was called inactive in test [5].
On to `COc1cc(C(=O)OCCCN2CCCN(CCCOC(=O)c3cc(OC)c(OC)c(OC)c3)CC2)cc(OC)c1OC`, for which the Potency result in test [1], in [2], in test [3], in test [6], in test [7] and in test [8] was “inactive” each time. Besides, the molecule was called inactive in test [5], in test [9] and in test [10].
Take `FC(F)(F)c1ccccc1-n1ccnc1`: the Potency entry in [1], in test [2], in test [3], in [6], in [7] and in test [8] was “inactive” throughout. Also, the molecule was called inactive in test [5] and in [9].
Turning to `C(=C\c1ccccc1)/CN1CCN(C(c2ccccc2)c2ccccc2)CC1`, the Potency entry in test [1], in [2], in test [3], in test [6], in [7] and in [8] was “inactive” throughout. Besides, the call in test [5] and in test [9] was inactive.
On to `CCc1c(C)[nH]c2c1C(=O)C(CN1CCOCC1)CC2` (stereo not given), for which the values for the Potency in test [1] and in [8] were 29.9 µM (active) and 14.1 µM (active), respectively. For the same molecule, the Potency entry in test [2], in test [3], in test [6] and in [7] was “inactive” each time. Further, the molecule was called inactive in test [5], in test [9] and in test [10].
As for `COCCOC(=O)C1=C(C)NC(C)=C(C(=O)OC(C)C)C1c1cccc([N+](=O)[O-])c1` (stereo not given), the Potency entry in test [1], in test [2], in test [3], in test [6], in test [7] and in test [8] was “inactive” in each case. Also, the outcome in [5] and in test [9] was inactive.
Turning to `NC(Cc1ccc(Cl)cc1)C(=O)O` (stereo not given), the Potency entry in [1], in test [2], in test [3], in test [6], in test [7] and in test [8] was “inactive” each time. Also, the call in test [5] and in [9] was inactive.
On to `CC(C(=O)O)c1ccc(CC2CCCC2=O)cc1` (stereo not given), for which the Potency result in test [1], in test [2], in [3], in test [6], in [7] and in [8] was “inactive” each time. Besides, the molecule was classed as inactive in [5], in [9] and in test [10].
For `Cc1ccc(S(=O)(=O)NC(=O)NN2CCCCCC2)cc1`, the Potency result in test [1], in test [2], in test [3], in test [4], in test [6] and in test [7] was “inactive” in each case. Also, in test [8], the Potency entry is “inactive”. Also, the result in test [9] was inactive.
For the molecule `CCn1cc(C(=O)O)c(=O)c2cc3c(cc21)OCO3`, the Potency result in test [1], in test [2], in test [3], in test [6], in test [7] and in test [8] was “inactive” each time. For the same molecule, the result in test [5], in test [9] and in [10] was inactive.
As to `CC(=O)[C@@]1(O)CC[C@H]2[C@@H]3CCC4=CC(=O)CC[C@]4(C)[C@H]3CC[C@@]21C`, the Potency entry in [1], in [2], in [3], in test [4], in test [6] and in [7] was “inactive” throughout. Moreover, the Potency result in test [8] was “inactive”. For the same molecule, in test [5], the call was inactive.
Consider `CO[C@@]1(NC(=O)CSCC#N)C(=O)N2C(C(=O)O)=C(CSc3nnnn3C)CS[C@@H]21`, for which the Potency in [1] was 21.2 µM (active). Further, the Potency entry in [2], in test [3], in test [6], in test [7] and in [8] was “inactive” throughout. For the same molecule, the molecule was called inactive in test [5] and in test [9].
In the case of `CC(C)(C)c1ccc(C(=O)CCCN2CCC(OC(c3ccccc3)c3ccccc3)CC2)cc1`, the Potency entry in test [1], in test [2], in test [3] and in test [6] was “inactive” throughout. Also, in [5], the result was inactive.
In the case of `CCOC(=O)C1=C(C)NC(C)=C(C(=O)OC)C1c1cccc([N+](=O)[O-])c1` (stereo not given), the Potency result in test [1], in test [2], in test [3] and in test [6] was “inactive” in each case. Also, the call in test [5], in test [9] and in test [10] was inactive.
On to `C[C@@H](O)[C@H]1C(=O)N2C(C(=O)O)=C(SCCN=CN)C[C@H]12`, for which the Potency entry in test [1], in test [2], in [3], in [4], in test [6] and in [7] was “inactive” throughout. For the same molecule, in [8], the Potency entry was “inactive”. In addition, in test [5], the molecule was called inactive.
